NPC1 prom act: activates the NPC1 promoter. Huh7 NPC1 promoter luciferase reporter, 24 h. Potency, µM (top dose mostly 9.22 µM), actives largely listed as activators. 2.4% of 320,000 active. AID 485313; note: nearly all actives have a fitted effect of over 60% in size
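Luciferase expression driven by the NPC1 promoter was measured in stably transfected Huh7 cells after a 24 h compound incubation, using a luciferase reagent and a luminescence read.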
Rab9 promoter act: activates the Rab9 promoter; Potency, µM (titrated, usually from 9.22 µM), usual class: activators; Huh7 Rab9 promoter-luciferase reporter, luminescence, 24 h; 2.8% of 320,000 active; note: nearly all actives have a fitted effect of over 60% in size
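Huh7 cells stably carrying Rab9 promoter–luciferase reporter, plated 1500 cells/well, compound added after 2 h and incubated 24 h at 37 °C; luciferase luminescence then read after 10 min with detection reagent.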
FLuc counter: inhibits or activates purified firefly luciferase, miR-21 counter-screen; P08659; purified FLuc, Km substrates, luminescence inhibition; Potency, µM (titrated, usually from 57.5 µM), hits mostly inhibitors; 6.9% of 360,000 active; AID 588342; note: nearly all actives have a fitted effect of over 55% in size
Target sequence (P08659 whole entry, looked up): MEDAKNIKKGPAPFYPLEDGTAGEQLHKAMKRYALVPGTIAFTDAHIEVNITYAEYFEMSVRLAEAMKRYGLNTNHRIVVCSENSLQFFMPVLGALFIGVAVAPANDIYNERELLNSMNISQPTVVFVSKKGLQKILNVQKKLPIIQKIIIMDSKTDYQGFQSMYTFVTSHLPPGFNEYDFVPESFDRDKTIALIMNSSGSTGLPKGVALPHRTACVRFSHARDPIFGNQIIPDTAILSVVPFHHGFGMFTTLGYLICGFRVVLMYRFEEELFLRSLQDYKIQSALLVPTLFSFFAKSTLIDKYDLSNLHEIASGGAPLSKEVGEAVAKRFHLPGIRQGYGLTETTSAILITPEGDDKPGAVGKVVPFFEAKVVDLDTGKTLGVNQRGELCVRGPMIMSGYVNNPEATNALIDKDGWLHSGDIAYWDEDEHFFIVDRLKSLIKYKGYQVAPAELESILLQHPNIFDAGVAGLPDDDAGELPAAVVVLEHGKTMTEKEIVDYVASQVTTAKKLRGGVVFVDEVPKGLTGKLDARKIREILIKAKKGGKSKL
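Biochemical qHTS of compounds, final roughly 60 µM downward over six points, against 10 nM purified firefly luciferase using Km concentrations of substrates (10 uM D-luciferin, 10 uM ATP) in Tris acetate pH 7.5 buffer; luminescence output.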
ELG1 genotox: induces genotoxicity in HEK293T cells with luciferase-tagged ELG1. HEK293T ELG1-luciferase reporter, luminescence, 16 h. Potency, µM (titrated, usually from 46 µM), actives largely listed as activators. 1.3% of 330,000 active. AID 504466; note: nearly all actives have a fitted effect of over 60% in size
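After overnight (16 hr) compound treatment at 37 °C, ELG1-luciferase HEK293T cells were lysed with ONE-Glo; luminescence quantified 30 min later at room temperature.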
SMN2 splice up: SMN2 splice variant enhancement. 2.8% of 210,000 active. Potency, µM (highest dose often 46.1 µM), most hits filed as activators. HEK293 SMN2-luciferase splicing reporter, luminescence, 30-36 h; note: nearly all actives have a fitted effect of over 55% in size
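HEK293 cells carry an SMN2 […]–luciferase reporter in which exon 7 inclusion puts luciferase in frame. Cells were plated 10-12 h before compound addition, then incubated 30-36 h at 37C. ONE-Glo luminescence was read; sodium butyrate at 4.5 mM final served as control.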
ELG1 DNA repair: inhibitors of ELG1-dependent DNA repair in HEK293T cells. Potency, µM (titrated, usually from 46.1 µM), actives largely listed as inhibitors. HEK293T ELG1-luciferase reporter, luminescence, 16 h; DNA damage induced by 5-fluorouridine. 2.3% of 330,000 active; note: nearly all actives have a fitted effect of over 55% in size
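In this reporter screen, reduction of luminescence relative to DMSO vehicle indicated activity. Compounds and 5-fluorouridine were added together to 2,000 cells per well, incubated for 16 hr at 37 °C, then developed with ONE-Glo.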
Hits are given with their value; . = inactive; ? = inconclusive; / = no result given; [ ] = dose if it differs, or a comment. Only some compounds are listed: those with a hit (about 9.2% of all), similar ones and a draw of the others. Calls come from the whole dose curve; as a rule, active = well fitted curve in the direction sought with a large enough effect; inconclusive = small, poorly fitted or top-dose-only effect, or another doubt; inactive = no such curve, though single readings can be large; an effect the other way counts as inactive or inconclusive.

SMILES | NPC1 prom act | Rab9 promoter act | FLuc counter | ELG1 genotox | SMN2 splice up | ELG1 DNA repair
NC(=O)c1ccc(CSc2nc3ccccc3s2)cc1 | ? | 2.8µM | ? | ? | / | ?
CC(C)c1nc2ccc(NC(=O)C34CC5CC(CC(C5)C3)C4)cc2[nH]1 | . | . | 15µM | . | . | ?
Cc1oc2cc3oc(=O)c(CCC(=O)N(C)CC(=O)O)c(C)c3cc2c1C | . | . | 7.6µM | . | / | .
CC(C)CSC1=NSC2=NC(=O)/C(=C\c3cccs3)C(=N)N12 | . | . | ? | . | ? | ?
CCCCCCn1c(CN2CCN(C(=O)c3ccco3)CC2)nc2c1c(=O)n(C)c(=O)n2C | . | . | . | . | . | 13µM
CC(=O)N1CCN(S(=O)(=O)c2cccc(C(=O)Nc3ccccc3N3CCCCC3)c2)CC1 | . | . | . | . | / | .
COc1ccc(/C=C2\NC(=S)N(CC3CCCO3)C2=O)c(OC)c1 (stereo not drawn) | . | ? | 15µM | . | . | .
CCc1cccc(C)c1NC(=O)CSc1nc2ccccc2nc1N1CCOCC1 | / | / | . | / | . | /
Cc1nc(NC(=O)CCl)sc1C(=O)N(C)C | . | . | . | . | / | .
CNc1nc(-c2ccccc2)cc(C)c1S(C)(=O)=O | . | . | . | . | . | .
Cc1ccc(S(=O)(=O)Nc2c(C(=O)O)[nH]c3ccccc23)c(C)c1 | . | . | . | . | / | .
Cc1ccc(NC(=O)CNC(=O)Cn2c(C)cc3ccccc3c2=O)cc1F | / | / | . | / | . | /
CCCS(=O)(=O)N1CCCC(c2nc(-c3ccc(OC)cc3)no2)C1 (stereo not drawn) | . | . | ? | . | . | ?
Cc1ccc(OCC(=O)NCCCNC(=O)c2ccncc2)cc1 | . | . | . | . | / | .
Cc1nc(Nc2nc(CSc3nc4ccccc4[nH]3)cc(=O)[nH]2)nc2ccccc12 | . | . | . | . | . | 13µM
O=C1N/C(=C/c2ccc(N3CCOCC3)o2)C(=O)N1c1cccc(Cl)c1 | . | ? | 21µM | . | . | ?
C=CCn1c(=O)/c(=C/c2cc(OC)c(OC)c(OC)c2)s/c1=C(/C#N)c1nc2ccccc2n1C | . | . | . | . | . | 4.1µM
CSc1cccc(NC(=O)/C=C/c2cccc(Cl)c2)c1 | ? | 3.16µM | 8.49µM | . | 14.1µM | ?
Cc1ccc(-c2noc(CN(C(=O)CCCCCN3C(=O)c4ccccc4C3=O)C(C)C)n2)cc1 | . | . | . | . | . | 18.4µM
COC(=O)Nc1ccc(OCC(=O)N2CCOCC2)cc1 | . | . | . | . | . | .
CN(CCCC(=O)Nc1ccc(OC(F)F)cc1)S(=O)(=O)c1ccc(F)cc1 | . | . | . | . | / | .
Cc1ccc(C)c(N2CCN(C(=O)c3ccc(CS(=O)(=O)c4ccccc4C)o3)CC2)c1 | . | . | . | . | . | 26µM
Cc1cc2cc(OCc3ccccc3)ccc2n1C | 2µM | 3.2µM | 5.4µM | ? | / | ?
COc1ccc(-c2nn(-c3ccccc3)cc2C(=O)NC(=S)N2CCOCC2)cc1OC | . | . | ? | . | / | 21µM
CCn1cnnc1SCC(=O)c1c(N)n(C2CC2)c(=O)[nH]c1=O | . | . | . | . | / | .
SMILES | NPC1 prom act | Rab9 promoter act | FLuc counter | ELG1 genotox | SMN2 splice up | ELG1 DNA repair
CCOC(=O)C1(Cc2ccccc2Cl)CCN(C(=O)CN2CCOC2=O)CC1 | ? | 3.55µM | 10.7µM | ? | / | ?
O=C(Cc1ccccc1)NN1C(=O)C2C3C=CC(C3)[C@@H]2C1=O (stereo partly drawn) | . | . | . | . | . | .
CC(=O)Nc1ccc(SCc2ncc(-c3ccccc3)o2)cc1 | 1.4µM | 0.71µM | 13µM | ? | / | ?
O=c1[nH]c(CN2CCN(c3ccccc3)CC2)nc2scc(-c3ccccc3)c12 | . | . | . | . | ? | .
CCCN(CCC)S(=O)(=O)c1ccc(C(=O)Nc2nnc(COC)o2)cc1 | . | . | ? | . | . | 18µM
C[C@H]1Cc2c(-c3ccccc3)nc3c(c2CO1)CN(C(=O)NCCc1c[nH]c2ccccc12)CC3 | / | / | / | / | .[9.22 µM] | /
CCOC(=O)c1c(C)[nH]c(C(=O)CSc2nnc(CC(C)c3ccccc3)o2)c1C (stereo not drawn) | . | . | . | . | . | .
Cc1ccc(OCc2cc(C(=O)N3CCN(C4CCCC4)CC3)no2)cc1C | . | . | ? | . | / | ?
O=C(Nc1ccccc1)c1csc(-c2ccccc2)n1 | . | . | 21µM | . | . | ?
CC1=CC(C)(C)Nc2ccc(OC(=O)c3cccnc3)cc21 | . | . | . | . | . | .
O=C(O)c1ccccc1OCc1ccccc1Br | . | . | . | . | . | .
COc1ccc(Nc2cc(C)nc(NCc3ccccc3)n2)cc1 | . | . | . | . | / | 18µM
Cc1ccc(NCC(=O)N/N=C/c2cc3ccccc3nc2Cl)cc1 | . | . | 15µM | . | . | .
c1ccc(OCc2nc3ccccc3[nH]2)cc1 | 2.8µM | 4µM | 12µM | ? | 13µM | ?
O=C(/C=C/c1ccc(Br)cc1)NC(=O)c1ccccc1O | 3.55µM | 1.78µM | 0.379µM | ? | 22.4µM | ?

Screening data deposited in PubChem BioAssay by National Center for Advancing Translational Sciences (NCATS).
